Data: PubChem BioAssay
Several values for one entry are separate records, joined by “and”; a condition that tells them apart may be missing. Identical values can stand only once. Inconclusive results are not listed. Activity calls are given as the source filed them.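 The calls were made as follows, unless noted: active = normalized viability below 100% at a tested concentration; inactive = the rest.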

Tests used:
[1] = growth inhibition of DIPG glioma cells, dose response, cell-based, SU-DIPG-XVII, MIPE5.0, CellTiter-Glo, qHTS (AID 1347060; cut-off not given, nearly all actives have AC50 up to about 26 µM;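 as to AC50: cells exposed to compound for 48 hours before viability readout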); conditions: SU-DIPG-XVII viability, CellTiter-Glo ATP luminescence
[2] = growth inhibition of DIPG glioma cells, dose response, cell-based, SU-DIPG-XIII, MIPE5.0, CellTiter-Glo, qHTS (AID 1347064; cut-off not given, nearly all actives have AC50 up to about 23 µM;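 as to AC50: cells exposed to compound for 48 hours before the viability read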); conditions: SU-DIPG-XIII viability, CellTiter-Glo ATP luminescence
[3] = viability loss in pontine glioma line – cell-based, SU-DIPG-XXV, MIPE5.0, CellTiter-Glo, qHTS, dose response (AID 1347065; cut-off not given, nearly all actives have AC50 up to about 26 µM;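 also: cells exposed to compound for 48 hours before ATP readout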); conditions: CellTiter-Glo ATP luminescence
[4] = JHH-DIPG-1 glioma cell viability, MIPE5.0 library, CellTiter-Glo luminescence, qHTS (AID 1347067; cut-off not given, nearly all actives have AC50 up to about 26 µM;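 also: cells exposed to compound for 48 hours before readout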); conditions: JHH-DIPG-1 glioma viability, CellTiter-Glo ATP luminescence
[5] = SU-DIPG-XXV glioma cell viability, MIPE5.0 library, qHTS (AID 1347068; cut-off not given, nearly all actives have IC50 up to about 30 µM;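 as to IC50: cells exposed to compound for 48 hours before viability readout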)
[6] = sensitizers of A549 cells to miR-34 induction, primary screen, imaging, A549 dox-inducible miR-34, nuclei and caspase counts (AID 1347080;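 active = compounds whose cell count with miR-34 switched on is under 0.7 times the count with it off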); conditions: A549 miR-34 inducible, Hoechst nuclei count, 48 h
[7] = survival rescue of mitochondrial mutant cells in low glucose, primary screen, MELAS cybrids, Rieske KO mouse fibroblasts, CellTiter-Glo (AID 1508586;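 active = mean z-score across replicates of 1.96 or higher in either the MELAS or the Rieske mutant cell line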;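 also: z relative to plate mean and SD of compound and empty wells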)
[8] = ovarian cancer cell viability with rucaparib, profiling panel, oncology-focused library, rucaparib conditional (AID 1508598); conditions: patient-derived ovarian cancer cells, CellTiter-Glo viability, 144 h, stronger effect = lower value
[9] = stronger effect = lower value, cell number ratio, induced over uninduced
[10] = measured here: relative caspase fold change +Dox/-Dox
[11] = measured here: total cells with miR-34 induction, stronger effect = lower value
[12] = measured here: total cells without miR-34 induction
[13] = MELAS cybrid survival, CellTiter-Glo 48 h, stronger effect = higher value
[14] = Rieske KO mouse fibroblast survival, CellTiter-Glo 72 h
[15] = at 0.000305 µM, OCI-C5x cells, with rucaparib 10 µM, 100% = cells with rucaparib alone
[16] = at 0.000305 µM, OCI-C5x cells, without rucaparib
[17] = at 0.000305 µM, OCI-P5x cells, with rucaparib 20 µM, 100% = cells with rucaparib alone
[18] = at 0.000305 µM, OCI-P5x cells, without rucaparib
[19] = at 0.00122 µM, OCI-C5x cells, with rucaparib 10 µM, 100% = cells with rucaparib alone
[20] = at 0.00122 µM, OCI-C5x cells, without rucaparib
[21] = at 0.00122 µM, OCI-P5x cells, with rucaparib 20 µM, 100% = cells with rucaparib alone
[22] = at 0.00122 µM, OCI-P5x cells, without rucaparib
[23] = at 0.00488 µM, OCI-C5x cells, with rucaparib 10 µM, 100% = cells with rucaparib alone
[24] = at 0.00488 µM, OCI-C5x cells, without rucaparib
[25] = at 0.00488 µM, OCI-P5x cells, with rucaparib 20 µM, 100% = cells with rucaparib alone
[26] = at 0.00488 µM, OCI-P5x cells, without rucaparib
[27] = at 0.0195 µM, OCI-C5x cells, with rucaparib 10 µM, 100% = cells with rucaparib alone
[28] = at 0.0195 µM, OCI-C5x cells, without rucaparib
[29] = at 0.0195 µM, OCI-P5x cells, with rucaparib 20 µM, 100% = cells with rucaparib alone
[30] = at 0.0195 µM, OCI-P5x cells, without rucaparib
[31] = at 0.0781 µM, OCI-C5x cells, with rucaparib 10 µM, 100% = cells with rucaparib alone
[32] = at 0.0781 µM, OCI-C5x cells, without rucaparib
[33] = at 0.0781 µM, OCI-P5x cells, with rucaparib 20 µM, 100% = cells with rucaparib alone
[34] = at 0.0781 µM, OCI-P5x cells, without rucaparib
[35] = at 0.313 µM, OCI-C5x cells, with rucaparib 10 µM, 100% = cells with rucaparib alone
[36] = at 0.313 µM, OCI-C5x cells, without rucaparib
[37] = at 0.313 µM, OCI-P5x cells, with rucaparib 20 µM, 100% = cells with rucaparib alone
[38] = at 0.313 µM, OCI-P5x cells, without rucaparib
[39] = at 1.25 µM, OCI-C5x cells, with rucaparib 10 µM, 100% = cells with rucaparib alone
[40] = at 1.25 µM, OCI-C5x cells, without rucaparib
[41] = at 1.25 µM, OCI-P5x cells, with rucaparib 20 µM, 100% = cells with rucaparib alone
[42] = at 1.25 µM, OCI-P5x cells, without rucaparib
[43] = at 5 µM, OCI-C5x cells, with rucaparib 10 µM, 100% = cells with rucaparib alone
[44] = at 5 µM, OCI-C5x cells, without rucaparib
[45] = at 5 µM, OCI-P5x cells, with rucaparib 20 µM, 100% = cells with rucaparib alone
[46] = at 5 µM, OCI-P5x cells, without rucaparib

CC(=O)Nc1cc(Oc2ccc3c(nc(Nc4ccc(F)cc4F)n3C)c2C)ccn1
active: AC50 [1] 372 nM | AC50 [2] 4170 nM | AC50 [3] 118 nM | AC50 [4] 525 nM | IC50 [5] 1050 nM

CCC(=O)Nc1cccc(Oc2nc(Nc3ccc(N4CCN(C)CC4)cc3OC)ncc2Cl)c1
3260: cell count [6, 11]
0.64: z-score [7, 14]
4310: cell count [6, 12]
inactive: outcome [5] | fold change [6, 9] 0.756 | z-score [7, 13] -0.403
active: AC50 [1] 9340 nM | AC50 [2] 10500 nM | AC50 [3] 7420 nM | AC50 [4] 18600 nM
0.553: fold change [6, 10]

Cc1ccc(C(=O)Nc2ccc(CN3CCN(C)CC3)c(C(F)(F)F)c2)cc1C#Cc1cnc2[nH]ncc2c1
inactive: fold change [6, 9] 0.928 | z-score [7, 13] 0.831
-6.34: z-score [7, 14]
546: cell count [6, 12]
506: cell count [6, 11]
0.675: fold change [6, 10]
active: AC50 [1] 41.7 nM | AC50 [2] 11.8 nM | AC50 [3] 26.3 nM | AC50 [4] 468 nM | IC50 [5] 332 nM

CCCc1c(OCCCOc2ccc(OCC(=O)O)cc2)ccc(C(C)=O)c1O
inactive: outcome [1] | outcome [2] | outcome [3] | outcome [4] | outcome [5] | fold change [6, 9] 0.974
9670: cell count [6, 11]
1.33: fold change [6, 10]
9930: cell count [6, 12]

COc1cc(Nc2ncc(F)c(Nc3ccc4c(n3)NC(=O)C(C)(C)O4)n2)cc(OC)c1OC
inactive: fold change [6, 9] 1.02 and 1.15 | z-score [7, 13] -0.458 and -0.514 | viability [8, 15] 109% | viability [8, 16] 101% | viability [8, 19] 111% | viability [8, 20] 109% | viability [8, 23] 111% | viability [8, 24] 111% | viability [8, 27] 118% | viability [8, 28] 112% | viability [8, 31] 107% | viability [8, 32] 114% | viability [8, 35] 112% | viability [8, 36] 126% | viability [8, 39] 116% | viability [8, 40] 127% | viability [8, 43] 122% | viability [8, 44] 151%
active: AC50 [1] 1180 nM | AC50 [2] 1860 nM | AC50 [3] 1320 nM | AC50 [4] 5900 nM | viability [8, 17] 83% | viability [8, 18] 96.3% | viability [8, 21] 82.7% | viability [8, 22] 86.9% | viability [8, 25] 78.5% | viability [8, 26] 95.2% | viability [8, 29] 70.2% | viability [8, 30] 74.2% | viability [8, 33] 59.3% | viability [8, 34] 55% | viability [8, 37] 46.3% | viability [8, 38] 50% | viability [8, 41] 81.5% | viability [8, 42] 99.3% | viability [8, 45] 79% | viability [8, 46] 96.9%
0.0101 and 0.0182: z-score [7, 14]
1520 and 950: cell count [6, 12]
0.841 and 0.707: fold change [6, 10]
1550 and 1090: cell count [6, 11]

C=CC(=O)Nc1cccc(Nc2nc(Nc3ccc(NC4CN(CCF)C4)cc3OC)ncc2C(F)(F)F)c1
1930: cell count [6, 11]
0.345: fold change [6, 10]
active: AC50 [1] 1480 nM | AC50 [2] 2350 nM | AC50 [3] 1320 nM | AC50 [4] 2630 nM | IC50 [5] 833 nM | viability [8, 17] 98.4% | viability [8, 18] 92.9% | viability [8, 21] 99.4% | viability [8, 22] 89.9% | viability [8, 25] 96.9% | viability [8, 26] 94.8% | viability [8, 29] 98.4% | viability [8, 34] 98.1% | viability [8, 41] 83.8% | viability [8, 42] 83.2% | viability [8, 43] 19.5% | viability [8, 44] 94.4% | viability [8, 45] 13.3% | viability [8, 46] 20%
inactive: fold change [6, 9] 0.964 | z-score [7, 13] 0.32 | viability [8, 15] 115% | viability [8, 16] 107% | viability [8, 19] 122% | viability [8, 20] 120% | viability [8, 23] 123% | viability [8, 24] 114% | viability [8, 27] 118% | viability [8, 28] 108% | viability [8, 30] 103% | viability [8, 31] 102% | viability [8, 32] 115% | viability [8, 33] 103% | viability [8, 35] 132% | viability [8, 36] 127% | viability [8, 37] 106% | viability [8, 38] 104% | viability [8, 39] 119% | viability [8, 40] 126%
1.6: z-score [7, 14]
2000: cell count [6, 12]

c1ccc(Cn2c(-c3ccc(OCC(C4CCNCC4)n4c(-c5ccccc5)nc5ccccc54)cc3)nc3ccccc32)cc1 (centres undefined)
inactive: fold change [6, 9] 1.11 | z-score [7, 13] -0.583
0.359: fold change [6, 10]
-1.33: z-score [7, 14]
5600: cell count [6, 11]
active: AC50 [1] 18600 nM | AC50 [2] 20900 nM | AC50 [3] 13200 nM | AC50 [4] 16600 nM | IC50 [5] 23500 nM
5040: cell count [6, 12]

Cc1cc(C)cc(NC(=O)Cc2ccc(OC(C)(C)C(=O)O)cc2)c1
-0.194: z-score [7, 14]
inactive: outcome [1] | outcome [2] | outcome [3] | outcome [4] | outcome [5] | fold change [6, 9] 0.94 | z-score [7, 13] -0.243
0.66: fold change [6, 10]
8990: cell count [6, 11]
9560: cell count [6, 12]

c1ccc2c(-c3cnn4cc(-c5ccc(N6CCNCC6)cc5)cnc34)ccnc2c1
active: AC50 [1] 3320 nM | AC50 [2] 5250 nM | AC50 [3] 2630 nM | AC50 [4] 2630 nM | IC50 [5] 5900 nM

C=CC(=O)Nc1ccc2ncnc(Nc3cccc(Br)c3)c2c1
active: AC50 [1] 10500 nM | AC50 [2] 18600 nM | AC50 [3] 9340 nM | AC50 [4] 13200 nM | IC50 [5] 4680 nM
-0.0488: z-score [7, 14]
3490: cell count [6, 11]
3830: cell count [6, 12]
inactive: fold change [6, 9] 0.91 | z-score [7, 13] -0.254
0.865: fold change [6, 10]
